Measured values: PubChem BioAssay AID720707 (National Center for Advancing Translational Sciences (NCATS), 2013)
About 270 (0.075%) of roughly 360,000 compounds were called active. The call rests on the fitted dose curve; in most records, active means well fitted activation curve with a large enough effect; inconclusive means small, poorly fitted or top-dose-only effect; inactive means no such curve, though single readings can be large or run the other way. The list comes from a sample in which actives are over-represented; it also holds similar structures and randomly drawn compounds. Entries that show only a call come without a potency.

biological target: Rap guanine nucleotide exchange factor 3 (Homo sapiens) (UniProt O95398); assay: qHTS for Agonist of cAMP-regulated guanine nucleotide exchange factor 3 (EPAC1): primary screen; conditions: biochemical assay; series mostly up to 154 µM; further: nearly all actives have a fitted effect of over 60% in size
Sequence (O95398 whole entry, looked up): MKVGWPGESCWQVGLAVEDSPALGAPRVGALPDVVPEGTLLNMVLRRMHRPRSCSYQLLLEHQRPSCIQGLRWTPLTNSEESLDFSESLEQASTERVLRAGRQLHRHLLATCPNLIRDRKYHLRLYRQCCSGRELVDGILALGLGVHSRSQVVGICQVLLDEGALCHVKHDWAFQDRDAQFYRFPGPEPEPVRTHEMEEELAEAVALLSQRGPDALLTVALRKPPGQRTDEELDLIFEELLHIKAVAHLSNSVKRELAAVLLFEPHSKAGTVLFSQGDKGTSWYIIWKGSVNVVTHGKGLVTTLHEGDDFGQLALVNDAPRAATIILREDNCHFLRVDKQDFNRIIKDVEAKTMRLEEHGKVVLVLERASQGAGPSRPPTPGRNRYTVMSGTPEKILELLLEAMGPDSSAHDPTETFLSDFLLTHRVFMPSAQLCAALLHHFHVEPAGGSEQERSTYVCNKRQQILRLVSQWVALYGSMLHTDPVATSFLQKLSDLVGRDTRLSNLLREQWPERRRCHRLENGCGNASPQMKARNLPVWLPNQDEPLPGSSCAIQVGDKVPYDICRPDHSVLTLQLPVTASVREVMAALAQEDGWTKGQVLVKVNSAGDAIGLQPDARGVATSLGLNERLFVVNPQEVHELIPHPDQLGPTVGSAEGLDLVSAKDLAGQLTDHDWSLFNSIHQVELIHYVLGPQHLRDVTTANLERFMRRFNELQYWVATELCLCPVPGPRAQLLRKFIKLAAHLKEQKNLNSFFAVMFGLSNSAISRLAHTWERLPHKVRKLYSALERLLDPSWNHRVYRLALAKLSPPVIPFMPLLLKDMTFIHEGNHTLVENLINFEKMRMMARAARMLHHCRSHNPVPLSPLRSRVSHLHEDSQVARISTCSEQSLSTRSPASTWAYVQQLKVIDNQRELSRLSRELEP
Text: In multi-cellular eukaryotic organisms, the effects of cAMP are transduced by two ubiquitously-expressed intracellular cAMP receptors, the classic protein kinase A/cAMP-dependent protein kinase (PKA/cAPK) and the more recently discovered exchange protein directly activated by cAMP/cAMP-regulated guanine nucleotide exchange factor (EPAC/cAMP-GEF). Both PKA and EPAC are ubiquitously expressed in all tissues, and an increase in intracellular cAMP levels will lead to the activation of both PKA and EPAC. Therefore, careful dissections of the individual role and relative contribution of EPAC and PKA within the overall cAMP signaling in various model systems are critical for further elucidating the mechanism of cAMP signaling. To date no EPAC-specific antagonists and agonist, as well as isoform-specific agonists have been reported, and developing EPAC-specific pharmacological probes to determine the physiological functions that EPAC play in the overall cAMP-mediated signaling remains a major challenge within the research field. Furthermore, identified regulators of EPAC may lead to new mechanism-based therapeutic strategies specifically targeting the EPAC / cAMP-signaling components as EPAC has been implicated to play important roles in major human pathological conditions such as diabetes, heart disease, and cancer.
This qHTS will be used to screen the Molecular Libraries Small Molecule Repository (MLSMR) as a concentration-titration series using the NCGC unique quantitative screening (qHTS) platform to find activators for EPAC1. In addition, this assay will also be used as a counterscreen for the EPAC2 qHTS. This fluorescent based assay is developed and validated for EPAC1 that measures exchange using EPAC effector Rap1 complex with BODIPY-GDP, a GDP analog with a tethered fluorophores. Activators are identified by monitoring the change in fluorescence signal as the exchanged free BODIPY-GDP has a reduced fluorescence compared to Rap1-bound BODIPY-GDP. Increase in signal (activation) is the desired outcome for the EPAC1 agonist while no activity in this assay is desired for the EPAC2 agonist counterscreen.
[1] de Rooij, J., Zwartkruis, F. J., Verheijen, M. H., Cool, R. H., Nijman, S. M., Wittinghofer, A., and Bos, J.L. (1998) Nature 396, 474-477
NIH Chemical Genomics Center [NCGC]
NIH Molecular Libraries Probe Centers Network [MLPCN]
Assay Submitter (PI): Xiaodong Cheng, The University of Texas Medical Branch
Briefly, three uL of reagents (100 nM EPAC1, 250 nM RAP1B-BODIPY-GDP, 50 uM GDP) were dispensed into a 1536-well Greiner black solid-bottom medium binding assay plate. Controls and test compounds (23 nL) were transferred to the plate via a Kalypsys pin tool equipped with a 1536-pin array. The plates were centrifuged at 1,000 rpm for 15 seconds followed by 5 minute incubation at room temperature. The assay plates were read at 5 minute intervals for 30 minutes in the ViewLux plate reader using 480nm excitation and 540nm emission filters. The results were normalized to the agonist positive control of 6.5 mM cAMP.
Potency means the concentration at half of the fitted maximal effect.

| Compound | Potency |
| --- | --- |
| Cc1ccccc1Cn1c2ccccc2c2cnn(CC(=O)NCc3ccco3)c(=O)c21 | inactive |
| CCc1c(O)nc(SCC(=O)N2CCCCC2)n(-c2ccccc2C)c1=O | inactive |
| CN1CCN(Cc2nc3c(c(=O)n(C)c(=O)n3C)n2Cc2cccc3ccccc23)CC1 | inactive |
| CCNC(=O)c1cnn(-c2ccccc2)c1-c1ccccc1 | inactive |
| O=C(CN1CCc2ccccc2C1)Nc1cccc(S(=O)(=O)N2CCOCC2)c1 | inactive |
| CC(C)Cc1nnc(NC(=O)CN2C(=O)NC3(CCCCC3)C2=O)s1 | inactive |
| CCCC(=O)OCC(=O)Nc1cc(Cl)ccc1[N+](=O)[O-] | inactive |
| COc1ccc(C2NCCCC2c2ccccc2)cc1 (stereo unspecified) | inactive |
| Cc1ccc(Cl)cc1NC(=O)COC(=O)C1CCCCC1 | inactive |
| C/C=C/c1ccc(OCC(=O)NNC(=O)CN(C)S(=O)(=O)c2ccc(C)cc2)c(OC)c1 | inactive |
| Cc1ccccc1NC(=O)C1CCCN(C(=O)NCc2ccccc2)C1 (stereo unspecified) | inactive |
| CC(C)(C)c1ccc(SCCc2ccncc2)cc1 | inactive |
| Cc1cccc(CC(=O)N2CCN=C2SCc2ccc([N+](=O)[O-])cc2)c1 | inactive |
| COC(=O)c1c(C)cc(O)c(C)c1O | inactive |
| CCN(CC)c1ccc2oc(=O)c(C)nc2c1 | 100 µM (active) |
| Cc1noc(C)c1CSCC(=O)Nc1ccc(Br)cc1Cl | inactive |
| N#CCCn1ncc2ccccc21 | inactive |
| CCOc1ccc(-c2n[nH]c(=S)n2/N=C/c2cc3c(cc2[N+](=O)[O-])OCO3)cc1 | inactive |
| CCOC(=O)C1CCCN(C(=O)c2sc3nc(C)nc(N4CCOCC4)c3c2C)C1 (stereo unspecified) | inactive |
| CC(C)COC(=O)c1ccc(NC(=O)C2C3C=CC(C3)C2C(=O)O)cc1 (stereo unspecified) | inactive |
| O=C1CC2(CC(c3ccc(Cl)cc3)=NO2)C(=O)N1c1ccccc1 (stereo unspecified) | inactive |
| CS(=O)(=O)/C(C#N)=C/c1cccn1S(=O)(=O)c1ccc([N+](=O)[O-])cc1 | inactive |

| Compound | Potency |
| --- | --- |
| O=S(=O)(c1ccccc1)c1nc(Cc2ccccc2)oc1N1CCOCC1 | inactive |
| CCOC(=O)C1CCN(C(=O)CSc2cc(=O)n(C)c3ccccc23)CC1 | inactive |
| CCOC(=O)C(NS(=O)(=O)c1ccc(C)cc1)(C(F)(F)F)P(=O)(OCC(C)C)OCC(C)C (stereo unspecified) | inactive |
| O=C(C1=C(O)C(=O)N(CCOCCO)C1c1ccccn1)c1cccs1 (stereo unspecified) | inactive |
| O=C(COc1ccc2ccccc2c1)N1CCN(C(=O)c2cccs2)CC1 | inactive |
| CCOc1ccc(NC(=O)C2CCN(C(=O)N3CCOc4ccccc43)CC2)cc1 | inactive |
| CCC(C)NC(=O)Cn1nc(C(F)(F)F)c2c1CCC2 (stereo unspecified) | inactive |
| CC(C)(C)n1nnnc1C(c1ccccc1F)N1CCN(C(=O)c2ccco2)CC1 (stereo unspecified) | inactive |
| CCOC(=O)c1c(NC(=O)CNC2CCCc3ccccc32)sc(C(N)=O)c1C (stereo unspecified) | inactive |
| COc1ccc(NC(=O)NCCN2CCN(c3ccc(C)cc3)CC2)c(Cl)c1 | inactive |
| Cc1cccc(-c2nc(CS(=O)CC(=O)NC(C)CCc3ccccc3)c(C)o2)c1 (stereo unspecified) | inactive |
| Cc1cc(NS(=O)(=O)c2ccc(NC(=O)C(C)Oc3cccc(C)c3C)cc2)nc(C)n1 (stereo unspecified) | inactive |
| COc1cncc(-c2cnc3sc(NCCc4ccccn4)nn23)c1 | inactive |
| Cc1ccccc1-n1cc(CNC(=O)C2CCC(=O)N(C3CC3)C2)cn1 (stereo unspecified) | inactive |
| COc1ccc(C(=O)COC(=O)Cn2cnc3c2c(=O)n(C)c(=O)n3C)c(OC)c1 | inactive |
| C[n+]1ccc(/C=C/c2c[nH]c3ccccc23)cc1 | 100 µM (active) |
| O=S(=O)(c1cccc(-c2nnc(SC(F)F)n2-c2ccccc2)c1)N1CCCCC1 | inactive |
| CCCc1ccc(OCC(O)CN2CCN(CCO)CC2)cc1 (stereo unspecified) | inactive |
| C(#CCN1CCOCC1)CCCN1CCOCC1 | inactive |
| Cc1ccc(C(=O)OCC(=O)NCc2cc(C)c(O)c(C)c2)cc1S(=O)(=O)N1CCCCC1 | inactive |
| CCOc1ccc(S(=O)(=O)N/N=C(\C)c2ccc(Cl)c(Cl)c2Cl)cc1 | inactive |
| COC(=O)[C@@]1(C)[C@H]2C(=O)N(Cc3ccccc3)C(=O)[C@H]2[C@H]2CN=C(SCC3CC3)N21 | inactive |

| Compound | Potency |
| --- | --- |
| Cc1cc(C)cc(NC(=O)C(c2ccccc2)N2CCN(CC(=O)N3CCCC3)CC2)c1 (stereo unspecified) | inactive |
| COCCCNc1nc2ccccc2nc1NS(=O)(=O)c1ccc(F)cc1 | inactive |
| Cc1ccsc1C(=O)N[C@@H](C)c1nnc2ccccn12 | inactive |
| O=C(O)C1=NN(c2c(F)c(F)cc(F)c2F)C(=O)CC1 | inactive |
| Cc1ccc(Cl)cc1NC(=O)COC(=O)CC(C)(C)C | inactive |
| O=C(CSc1nnc(-c2ccncc2)o1)NCc1ccc(Cl)cc1 | inactive |
| CCOC(=O)/C(C#N)=C/c1ccc(N2CCN(Cc3ccccc3)CC2)cc1 | 89.1 µM (active) |
| CNC(=O)C1CC(=O)N(c2ccc(OCC(=O)Nc3ccccc3C)cc2)C1 (stereo unspecified) | inactive |
| NC(=O)c1ccsc1NC(=O)COC(=O)COc1ccc(C=O)cc1 | inactive |
| CC(=O)Oc1ccc(Cn2c(C)c(C(=O)NCc3ccc(C#N)cc3)sc2=O)cc1 | inactive |
| Cc1cc([N+](=O)[O-])nn1CC(=O)Nc1ccc(Cc2ccncc2)cc1 | inactive |
| COc1ccc(C)cc1NC(=O)CN1c2cccc3cccc(c23)S1(=O)=O | inactive |
| O=C(O)Cc1csc(NC(=O)CSc2nnnn2-c2ccc(O)cc2)n1 | inactive |
| Cc1ccc(C(C)C)c(OCc2nnc(SCC(=O)Nc3nccs3)n2C)c1 | inactive |
| COc1cccc(C(=O)N2CCC(n3nccc3NC(=O)C3CCOC3)CC2)c1 (stereo unspecified) | inactive |
| Cc1ccc(NC(=O)CCC(=O)N2CCC(c3ccccc3)=N2)cc1S(=O)(=O)N1CCCCC1 | inactive |
| O=C(Nc1ccccc1Cl)NC1(C(=O)N2CCOCC2)CCCCC1 | inactive |
| Cc1cccc(CCNS(=O)(=O)c2ccc(S(=O)(=O)NC3CCCC3)cc2)c1 | inactive |
| Cc1ccc(NS(=O)(=O)c2cn(C)c(=O)n(C)c2=O)c(C)c1 | inactive |
| O=C(NCCC1CCCCN1S(=O)(=O)c1ccccc1)C(=O)NCC1CCCO1 (stereo unspecified) | inactive |
| O=C(c1ccccc1)N1CCC(CC2CC(c3ccc(Cl)cc3)=NO2)(C(=O)NCC2CCCCC2)CC1 (stereo unspecified) | inactive |
| CC(=O)N1c2ccc(S(=O)(=O)N3CCCC(C(=O)NCc4ccc(Cl)cc4)C3)cc2CC1C (stereo unspecified) | inactive |
